Rows were chosen to be rich in hits. Some 7.5% of all compounds tested hit in one or more screens of this group.
FLuc modulator – firefly luciferase modulation, counter-screen for miR-21 project | P08659 | purified FLuc, Km substrates, luminescence inhibition | Potency, µM (highest dose often 57.5 µM), inactives show top-dose activity change, negative = inhibition, usual class: inhibitors | 360,000 tested, 6.9% active;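 also: plate controls were vehicle for no effect and reference inhibitor for full effect; nearly all actives have a fitted effect of over 55% in size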
Target sequence (P08659 whole entry, looked up): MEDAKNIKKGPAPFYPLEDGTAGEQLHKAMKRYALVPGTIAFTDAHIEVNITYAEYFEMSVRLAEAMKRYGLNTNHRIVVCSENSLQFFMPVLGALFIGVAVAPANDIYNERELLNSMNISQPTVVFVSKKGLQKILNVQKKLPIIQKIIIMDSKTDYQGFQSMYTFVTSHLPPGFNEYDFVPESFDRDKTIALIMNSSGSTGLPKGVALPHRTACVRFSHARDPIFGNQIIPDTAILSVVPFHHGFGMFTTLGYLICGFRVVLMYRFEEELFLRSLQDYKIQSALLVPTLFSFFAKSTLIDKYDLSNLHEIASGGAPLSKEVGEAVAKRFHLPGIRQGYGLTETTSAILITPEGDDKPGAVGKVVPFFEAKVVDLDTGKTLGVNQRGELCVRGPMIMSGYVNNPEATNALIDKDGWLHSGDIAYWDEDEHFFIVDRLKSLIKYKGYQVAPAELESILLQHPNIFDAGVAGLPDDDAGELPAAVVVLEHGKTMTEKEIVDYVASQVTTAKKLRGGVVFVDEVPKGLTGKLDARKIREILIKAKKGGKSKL
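Biochemical qHTS of compounds, final roughly 60 µM downward over six points, against 10 nM purified firefly luciferase using Km concentrations of substrates (10 uM D-luciferin, 10 uM ATP) in Tris acetate pH 7.5 buffer; luminescence output.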
SMN2 splice enh – enhancers of SMN2 splice variant expression; HEK293 SMN2-luciferase splicing reporter, luminescence, 30-36 h; Potency, µM (series often up to 46.1 µM), inactives show at the highest dose activity change, positive = activation, hits mostly activators; 210,000 tested, 2.8% active; AID 1458; also: % of control where 0% means no effect; nearly all actives have a fitted effect of over 55% in size
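qHTS luciferase splicing reporter: luminescence rises when SMN2 exon 7 is included in transfected HEK293 cells. Compound exposure lasted 30-36 h at 37C, with 4.5 mM final sodium butyrate as control, followed by a ONE-Glo read.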
ELG1 genotoxic – induces genotoxicity in HEK293T cells with luciferase-tagged ELG1; HEK293T ELG1-luciferase reporter, luminescence, 16 h; Potency, µM (titrated, usually from 46 µM), for inactives: top-dose activity change, positive = activation, most hits filed as activators; 330,000 tested, 1.3% active; AID 504466; also: % of control where 0% means no effect; nearly all actives have a fitted effect of over 60% in size
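Quantitative HTS format in 1536-well plates. HEK293T ELG1-luciferase reporter cells receive test compound and are incubated 16 hr at 37 °C, 5% CO2; ONE-Glo added, 30 min room temperature, then luminescence read.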
Rab9 prom act – Rab9 promoter activation; Huh7 Rab9 promoter-luciferase reporter, luminescence, 24 h; Potency, µM (top dose mostly 9.22 µM), for the others: top-dose activation, negative = inhibition, hits mostly activators; 320,000 tested, 2.8% active; AID 485297; also: % of control where 0% means no effect; nearly all actives have a fitted effect of over 60% in size
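Quantitative HTS format; Huh7 Rab9-luciferase reporter cells (1500/well) receive compound 2 h post-plating, incubate 24 h at 37 °C, then get luciferase reagent for 10 min before luminescence reading.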
NPC1 promoter act – activators of NPC1 promoter; Huh7 NPC1 promoter luciferase reporter, 24 h; 320,000 tested, 2.4% active; AID 485313; Potency, µM (top dose mostly 9.22 µM), without a hit: at the top dose activation, hits mostly activators; also: % of control where 0% means no effect; nearly all actives have a fitted effect of over 60% in size
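Readout is luciferase luminescence, reflecting NPC1 promoter activation in stably transfected Huh7 cells after 24 h compound exposure at 37 °C in reduced-serum medium with 10% FBS.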
* = called active by the depositor; [ ] = dose if it differs, or a comment. Calls follow the shape of the dose curve; as a rule, active = well fitted curve in the direction sought with a large enough effect; inconclusive = small, poorly fitted or top-dose-only effect, or another doubt; inactive = no such curve, though single readings can be large; an effect the other way counts as inactive or inconclusive. Potency is read from the fitted curve at half-maximal effect.

What do the screens show for `NC(=O)Nc1ccc2c(c1)OCCO2`?
FLuc modulator: 21µM*; SMN2 splice enh: 17%; ELG1 genotoxic: inconclusive; Rab9 prom act: 30%; NPC1 promoter act: 19%

Results for O=C(N/N=C/c1cccc2nccnc12)c1ccccc1O ?
FLuc modulator: 11µM*; ELG1 genotoxic: 12%; Rab9 prom act: 3%; NPC1 promoter act: -7%

What do the screens show for `COc1ccc(/C(N)=N/OC(=O)c2ccc3c(c2)OCO3)cc1OC`?
FLuc modulator: 3µM*; SMN2 splice enh: inconclusive; ELG1 genotoxic: inconclusive; Rab9 prom act: inconclusive; NPC1 promoter act: inconclusive

How did Cc1ccc(-c2cnc(SCC(=O)N3CCCc4ccccc43)n2C)cc1 do in these assays?
FLuc modulator: 19µM*; SMN2 splice enh: -9%; ELG1 genotoxic: 0%; Rab9 prom act: -5%; NPC1 promoter act: -4%

How did CN1c2ccccc2Oc2nnc(N3CCN(Cc4ccccc4)CC3)cc21 do in these assays?
FLuc modulator: 19µM*; ELG1 genotoxic: 4%; Rab9 prom act: inconclusive; NPC1 promoter act: 23%

Results for CCCn1nc(NC(=O)c2cccs2)c2cc3cc(C)ccc3nc21 ?
FLuc modulator: 6.7µM*; ELG1 genotoxic: -3%; Rab9 prom act: -1%; NPC1 promoter act: 6%

What do the screens show for `C=C1CC[C@H](O)C/C1=C/C=C1\CCC[C@]2(C)C([C@H](C)CC[C@@H](O)C(C)(C)O)CC[C@@H]12` (some centres undefined)?
SMN2 splice enh: -4%

How did O=C1C=C(c2ccc3c(c2)OCCO3)C[C@@H](c2ccc(F)cc2)C1 do in these assays?
FLuc modulator: inconclusive; ELG1 genotoxic: 3%; Rab9 prom act: -4%; NPC1 promoter act: 1%

What do the screens show for `C[n+]1cc[nH]c1SCC(=O)c1ccccc1`?
FLuc modulator: 24µM*; SMN2 splice enh: 21%; ELG1 genotoxic: 18µM*; Rab9 prom act: inconclusive; NPC1 promoter act: inconclusive

How did Cc1nn(CC(=O)NCCc2cccs2)c(=O)c2cc3ccccc3n12 do in these assays?
FLuc modulator: 0%; ELG1 genotoxic: 3%; Rab9 prom act: -5%; NPC1 promoter act: -2%

What do the screens show for `CN(CC(=O)Nc1ccc(Cl)c(C(F)(F)F)c1)C(=O)CCCNC(=O)c1ccc(Cl)cc1`?
FLuc modulator: 19µM*; ELG1 genotoxic: -2%; Rab9 prom act: 5%; NPC1 promoter act: 13%

What do the screens show for `Cc1cc(C(=O)COC(=O)c2cccc(O)c2)c(C)n1C1CC1`?
FLuc modulator: 0.27µM*; ELG1 genotoxic: inconclusive; Rab9 prom act: inconclusive; NPC1 promoter act: inconclusive

What do the screens show for `O=C(COC(=O)CCc1nc2ccccc2s1)NC(=O)NCc1ccco1`?
FLuc modulator: -8%; SMN2 splice enh: 3%; ELG1 genotoxic: 0%; Rab9 prom act: -2%; NPC1 promoter act: -3%

Results for O=[N+]([O-])c1ccc2c(c1)c(S(=O)(=O)O)cc1nonc12 ?
SMN2 splice enh: -2%[9.22 µM]

How did O=C(c1cc(-c2ccccc2O)on1)N1CCCCCC1 do in these assays?
FLuc modulator: 11µM*; ELG1 genotoxic: 23µM*; Rab9 prom act: inconclusive; NPC1 promoter act: inconclusive

Results for O=C(Nc1ccccc1)C1=C[C@H](c2ccc(Br)cc2)C[C@H](OCc2ccc(CO)cc2)O1 ?
FLuc modulator: 1%; ELG1 genotoxic: -1%; Rab9 prom act: -4%; NPC1 promoter act: 0%

Results for Cc1ccc(NC(=O)c2cccc3cccnc23)cc1 ?
FLuc modulator: 5.4µM*; ELG1 genotoxic: inconclusive; Rab9 prom act: 1.6µM*; NPC1 promoter act: 2.5µM*

What do the screens show for `CCc1ccccc1OCC(=O)Nc1nc(-c2cccnc2)cs1`?
FLuc modulator: inconclusive; SMN2 splice enh: -43%; ELG1 genotoxic: inconclusive; Rab9 prom act: -4%; NPC1 promoter act: -8%

How did O=C(CC1S/C(=N/N=C/c2ccco2)NC1=O)Nc1ccccc1 (centres undefined) do in these assays?
FLuc modulator: -2%; SMN2 splice enh: 8%; ELG1 genotoxic: -8%; Rab9 prom act: -9%; NPC1 promoter act: -2%

What do the screens show for `CCCCC[C@]12Cc3ccccc3C(O1)C1=C(CC(C)(C)CC1=O)O2`?
FLuc modulator: 2%[11.5 µM]; Rab9 prom act: -1%[1.84 µM]; NPC1 promoter act: -3%[1.84 µM]

Results for Cc1ccnc(NC(=O)COc2ccc3oc4c(c3c2)CCCC4)c1 ?
FLuc modulator: 4.3µM*; SMN2 splice enh: -21%; ELG1 genotoxic: inconclusive; Rab9 prom act: 5%; NPC1 promoter act: 17%

What do the screens show for `Cn1c(CCCOc2ccc(Cl)cc2Cl)nnc1SCC(=O)Nc1ccc(F)c(Cl)c1`?
FLuc modulator: -10%; SMN2 splice enh: 1%; ELG1 genotoxic: 0%; Rab9 prom act: 3%; NPC1 promoter act: -5%

Results for COc1ccc(C(=O)NCc2ccccc2OC)cc1 ?
FLuc modulator: -8%; SMN2 splice enh: 3%; ELG1 genotoxic: 1%; Rab9 prom act: -2%; NPC1 promoter act: 9%

Results for N#CC1=C(S)N(c2ccccc2)C(c2cccs2)NC1=O (centres undefined) ?
FLuc modulator: 6%; SMN2 splice enh: 24%; ELG1 genotoxic: -3%; Rab9 prom act: 2%; NPC1 promoter act: 6%

How did CC(C)(C)c1ccc(-c2noc(CCC(=O)NCc3ccco3)n2)cc1 do in these assays?
FLuc modulator: 2.7µM*; SMN2 splice enh: -49%; ELG1 genotoxic: -8%; Rab9 prom act: -15%; NPC1 promoter act: -20%

What do the screens show for `CC(=O)c1c(C)[nH]c(C(=O)Nc2nc(C)cs2)c1C`?
FLuc modulator: 0.6µM*; SMN2 splice enh: 1.6µM*; ELG1 genotoxic: 0.52µM*; Rab9 prom act: 0.11µM*; NPC1 promoter act: 1µM*

What do the screens show for `O=c1oc2ccccc2cc1-c1nc2c(s1)CCCC2`?
FLuc modulator: 0.15µM*; SMN2 splice enh: 1µM*; ELG1 genotoxic: inconclusive; Rab9 prom act: 0.4µM*; NPC1 promoter act: inconclusive

How did Cc1cc(C)cc(NC(=O)Nc2ccc3c(c2)CCC3)c1 do in these assays?
FLuc modulator: -20%; ELG1 genotoxic: 14%; Rab9 prom act: inconclusive; NPC1 promoter act: inconclusive

Results for CN1CCN(S(=O)(=O)c2ccc(NC(=S)NC(=O)C(C)(C)C)cc2)CC1 ?
FLuc modulator: 2%; ELG1 genotoxic: 0%; Rab9 prom act: -1%; NPC1 promoter act: -12%

Results for COc1ccc(CNC(=O)c2cc(-c3ccc(C)c(C)c3)n[nH]2)cc1 ?
FLuc modulator: 11µM*

How did COc1ccccc1-n1cnnc1SCC(=O)c1cc(C)n(Cc2cccs2)c1C do in these assays?
FLuc modulator: 19µM*; SMN2 splice enh: 1%; ELG1 genotoxic: 14%; Rab9 prom act: 13%; NPC1 promoter act: 16%

Results for O=C(O)C[C@H](Cc1ccccc1Cl)C(=O)O ?
SMN2 splice enh: -12%[9.22 µM]

Results for COc1ccc(CC(=O)Nc2ccc(-c3cn4ccc(C)cc4n3)cc2)cc1 ?
FLuc modulator: inconclusive; SMN2 splice enh: -5%; ELG1 genotoxic: 21µM*; Rab9 prom act: inconclusive; NPC1 promoter act: inconclusive

Assay outcomes from PubChem.
